Compounds with a hit are over-represented: about 3.6% of the library has one in this group of screens.
GPR32 ag – qHTS for Agonists of Human Resolvin D1 Receptor DRV1. activation, % at 76.9 µM. hit rate 2.5% among 48,000. AID 1346428, 2018. CHO-K1 GPR32 beta-arrestin PathHunter luminescence, 90 min; zero percent set by DMSO-only wells;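 active = activation of at least 60% and not above a set upper limit, about 1 call in 100 departs from these limits; inconclusive = activation of 40% to 60%, or above that upper limit; inactive = activation under 40%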; also: 0% is about no effect
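Cells are plated overnight, treated with compounds in DMSO for 90 minutes at 37 °C, and developed with PathHunter detection reagent for 1 hour before luminescence is read; signal reflects beta-arrestin binding to GPR32 in engineered CHO-K1 cells.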
GALK inhibitor – qHTS Assay for Inhibitors of Human Galactokinase (GALK): NCGC Sytravon Library Screen. P51570. recombinant GALK, Kinase-Glo ATP luminescence, 1 h. Potency, µM (highest dose often 57.5 µM), for the others: top-dose activity, negative = inhibition, hits mostly inhibitors. 44,000 tested, under 10 active. AID 1347072, 2019;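 also: plate controls were full GALK reaction for no effect and reaction lacking GALK for full effect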
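5 nM GALK with 35 µM ATP and 100 µM galactose in HEPES pH 8.0, MgCl2, NaCl, DTT, BSA; 1 h RT reaction, remaining ATP detected by Kinase-Glo Plus luminescence after 10 min; qHTS concentration series.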
B2AR arrestin ag – qHTS assay of beta-arrestin-biased ligands of beta2-adrenergic receptor: NCGC Sytravon Library Screen; AID 1347077, 2019; Beta-2 adrenergic receptor (Homo sapiens), P07550; HTLA Tango cells, beta-arrestin recruitment, luciferase luminescence, 18 h; 44,000 tested, under 10 active; Potency, µM (series often up to 46.1 µM), hits mostly activators;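 also: potency is read from the fitted curve at half-maximal effect; 0% = DMSO and full agonism = EC100 isoproterenol or metaproterenol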
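Tango cells expressing recombinant beta2-AR and beta-arrestin were treated with compounds (up to 46 microM titration) in DMEM with 1% FBS for 18 hr at 37 degrees C. Beta-arrestin recruitment drove tTA-dependent luciferase, read by luminescence; curves were fitted and classed.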
NTMT1 inhibitor – Primary qHTS for Inhibitors of N-terminal methyltransferase 1 (NTMT1): MTaseGlo Assay. Potency, µM (series often up to 114 µM), inactives show at the highest dose activity change, negative = inhibition, usual class: inhibitors. NTMT1 MTase-Glo SAH luminescence, purified enzyme. hit rate 2.5% among 59,000;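 also: potency is read from the fitted curve at half-maximal effect; plate controls were DMSO vehicle for no effect and no enzyme for full effect; nearly all actives have a fitted effect of over 65% in size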
Target sequence (Q9BV86 whole entry, looked up): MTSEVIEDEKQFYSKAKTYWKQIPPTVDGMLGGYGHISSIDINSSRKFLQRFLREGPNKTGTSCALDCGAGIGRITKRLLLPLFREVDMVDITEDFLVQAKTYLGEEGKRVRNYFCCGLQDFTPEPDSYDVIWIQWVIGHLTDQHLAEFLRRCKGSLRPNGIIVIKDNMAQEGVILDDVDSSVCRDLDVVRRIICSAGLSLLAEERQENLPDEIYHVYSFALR
TSG101-PTAP inh – qHTS Validation Assay for Inhibitors of HIV-1 Budding by Blocking the Interaction of PTAP/TSG101: Sytravon Library Screen | 44,000 tested, under 10 active | Fluorescence polarization, FITC-PTAP peptide/Tsg101, 20 min | Potency, µM (top dose mostly 115 µM), usual class: inhibitors; also: potency is read from the fitted curve at half-maximal effect; 0% is about no effect
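qHTS FP binding, 20 min r.t.: 10 uM Tsg101 domain + 50 nM FITC-PTAP peptide, pH 7.5 HEPES buffer with TCEP and EDTA.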
GALC G270D act – A Novel Cell-Based Assay to Identify Small Molecules for B -Galactocerebrosidase; 145M-Twi-hGALC-G270D cells (Twitcher mouse brain line with human GALC G270D), HMU-beta-Gal fluorescence, 48 h; P54803; Potency, µM (titrated, usually from 57.5 µM), actives largely listed as activators; hit rate 0.1% among 45,000; also: potency is read from the fitted curve at half-maximal effect; 0% is about no effect; nearly all actives have a fitted effect of over 65% in size
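Live 145M-Twi cells (Twitcher mouse brain-derived, GALC-null) stably expressing human GALC-G270D, with a wild-type GALC line, were compound-treated. Residual GALC activity was then read as fluorescence from 0.1 mM final HMU-β-gal at pH 5.2; higher signal means activation.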
CLK4 inh-1 – Confirmation Assay for Inhibitors of CDC-like Kinase 4 (Kinase-Glo Assay): SAR round 2. shares compounds with NTMT1 inhibitor. recombinant Clk4, Kinase-Glo ATP luminescence, 4.5 h. Potency, µM (doses to about 76.9 µM), for inactives: at the highest dose activity, negative = inhibition, actives largely listed as inhibitors. hit rate 90% among 90
Target sequence (Q9HAZ1 whole entry, looked up): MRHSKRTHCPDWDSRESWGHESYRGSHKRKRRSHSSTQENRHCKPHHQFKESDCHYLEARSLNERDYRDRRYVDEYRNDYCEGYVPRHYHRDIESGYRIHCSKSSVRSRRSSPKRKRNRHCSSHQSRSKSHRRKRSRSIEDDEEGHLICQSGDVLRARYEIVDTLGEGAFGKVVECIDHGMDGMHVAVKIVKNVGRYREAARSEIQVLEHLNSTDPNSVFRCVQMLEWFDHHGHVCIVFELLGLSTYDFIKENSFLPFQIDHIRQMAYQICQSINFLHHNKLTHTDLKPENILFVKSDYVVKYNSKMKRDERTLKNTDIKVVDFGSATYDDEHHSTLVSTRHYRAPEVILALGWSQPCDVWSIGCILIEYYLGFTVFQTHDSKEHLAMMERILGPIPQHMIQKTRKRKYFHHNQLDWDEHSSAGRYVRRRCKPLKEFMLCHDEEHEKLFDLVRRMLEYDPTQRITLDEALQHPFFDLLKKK
CLK4 inh-2 – Kinase Inhibition Study on Inhibitors of CDC-like Kinase 4 (Reaction Biology data): SAR round 2. shares compounds with NTMT1 inhibitor. Reaction Biology kinase assay, 10 uM ATP. Potency, µM, actives largely listed as inhibitors. hit rate 100% among 65; calls by dose curve
DYRK1A RBC – Kinase Inhibition Study on Inhibitors of Dyrk1a (Reaction Biology data). shares compounds with NTMT1 inhibitor. Reaction Biology kinase assay, 10 uM ATP. Potency, µM, hits mostly inhibitors. hit rate 90% among 65;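 active = compounds that showed inhibition of Dyrk1a and received a fitted potency; inactive = compounds that showed no inhibition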
CLK2 inh – Kinase Inhibition Study on Inhibitors of CDC-like Kinase 2 (Reaction Biology data) | hit rate 90% among 65 | Reaction Biology kinase assay, 10 uM ATP | Potency, µM, hits mostly inhibitors | AID 504427, 2011 | shares compounds with NTMT1 inhibitor;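 active = compound that inhibits Clk2 kinase in the dose series, with an IC50 potency reported; inactive = no inhibition seen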
CLK3 inh – Kinase Inhibition Study on Inhibitors of CDC-like Kinase 3 (Reaction Biology data). Potency, µM, most hits filed as inhibitors. shares compounds with NTMT1 inhibitor. recombinant CLK3 kinase assay, 10 uM ATP. hit rate 40% among 65;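 active = compounds that inhibited Clk3 enough in the ten-dose series to give a half-maximal potency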
DYRK1B RBC – Kinase Inhibition Study on Inhibitors of Dyrk1b (Reaction Biology data); shares compounds with NTMT1 inhibitor; Recombinant Dyrk1b kinase assay, 10 uM ATP; Potency, µM, most hits filed as inhibitors; hit rate 80% among 65;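 active = compounds whose dose response shows an inhibitor phenotype against the kinase Dyrk1b; inactive = compounds showing no inhibitor phenotype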
CLK1 RBC – Kinase Inhibition Study on Inhibitors of CDC-like Kinase 1 (Reaction Biology data); shares compounds with NTMT1 inhibitor; recombinant Clk1 kinase assay, 10 uM ATP; Potency, µM, actives largely listed as inhibitors; hit rate 90% among 65; AID 504430, 2011;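 active = compounds that block the splicing kinase Clk1 enough to give a fitted half-inhibition concentration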
Sfp PPTase inh – qHTS Assay for Inhibitos of Bacillus subtilis Sfp phosphopantetheinyl transferase (PPTase): Chemistry Optimization Followup. shares compounds with NTMT1 inhibitor. purified Sfp PPTase enzyme activity, qHTS. Potency, µM (series often up to 114 µM), for the others: top-dose activity change, negative = inhibition, usual class: inhibitors. hit rate 78% among 230
HM489 growth – qHTS for Inhibitos of Bacillus subtilis Sfp phosphopantetheinyl transferase (PPTase): Chemistry Optimization Followup in B. Subtilis HM489; hit rate 50% among 220; AID 540353, 2011; shares compounds with NTMT1 inhibitor; B. subtilis HM489 (acpS-) growth, BacTiter-Glo, 5 h; Potency, µM (titrated, usually from 114 µM), without a hit: top-dose activity change, negative = inhibition, actives largely listed as inhibitors
Sfp gel opt – Gel-Based Assay for Inhibitos of Bacillus subtilis Sfp phosphopantetheinyl transferase (PPTase): Chemistry Optimization Followup; shares compounds with NTMT1 inhibitor; purified Sfp PPTase, gel-based product detection; Potency, µM (doses to about 250 µM), inactives show top-dose activity change, negative = inhibition, usual class: inhibitors; hit rate 54% among 220; AID 540355, 2011
Sfp SAR2 – qHTS Assay for Inhibitors of Bacillus subtilis Sfp phosphopantetheinyl transferase (PPTase): SAR Round 2; shares compounds with NTMT1 inhibitor; purified Sfp enzyme, PPTase activity, qHTS; Potency, µM (doses to about 57.1 µM), for the others: top-dose activity change, negative = inhibition, actives largely listed as inhibitors; hit rate 87% among 230
HSD17B4 inh – Extended Characterization of HPGD Inhibitors: Counterscreen Against HSD17b4. hit rate 10% among 230. purified HSD17B4, estradiol/NAD+, NADH fluorescence. shares compounds with NTMT1 inhibitor. Potency, µM (top dose mostly 57.1 µM), without a hit: top-dose activity change, negative = inhibition, most hits filed as inhibitors
ALDH1A1 counter – Extended Characterization of HPGD Inhibitors: Counterscreen Against ALDH1A1; shares compounds with NTMT1 inhibitor; recombinant ALDH1A1, NADH fluorescence, propionaldehyde/NAD+; Potency, µM (top dose mostly 57.1 µM), for inactives: at the highest dose activity change, negative = inhibition, actives largely listed as inhibitors; hit rate 93% among 230; AID 743195, 2013
An asterisk follows results filed as active; [ ] = dose if it differs, or a comment. Unless noted, calls follow the shape of the dose curve; as a rule, active = well fitted curve in the direction sought with a large enough effect; inconclusive = small, poorly fitted or top-dose-only effect, or another doubt; inactive = no such curve, though single readings can be large; an effect the other way counts as inactive or inconclusive.

How did CCNC(=O)c1ccc(-c2ccc3ncnc(NCc4nccs4)c3c2)o1 do in these assays?
NTMT1 inhibitor: inconclusive; CLK4 inh-1: 0.52µM*; CLK4 inh-2: 0.88*; DYRK1A RBC: 5.1µM*; CLK2 inh: 19µM*; CLK3 inh: inactive; DYRK1B RBC: 5µM*; CLK1 RBC: 7µM*

Results for Cc1ccnc(NC(=S)NCCN(C)c2cccc(C(F)(F)F)c2)c1 ?
NTMT1 inhibitor: -3%; Sfp PPTase inh: inconclusive; HM489 growth: 3%; Sfp gel opt: -11%; Sfp SAR2: inconclusive; HSD17B4 inh: -5%; ALDH1A1 counter: 15µM*

Results for COc1cccc(NC(=S)N2CCN(c3cccc(Cl)c3Cl)CC2)n1 ?
NTMT1 inhibitor: inconclusive; Sfp PPTase inh: inconclusive; HM489 growth: inconclusive; Sfp gel opt: inconclusive; Sfp SAR2: 5.8µM*; HSD17B4 inh: -15%; ALDH1A1 counter: 1.2µM*

How did Nc1ccccc1OCCn1c(CCNC(=O)C2CCCCC2)nc2ccccc21 do in these assays?
NTMT1 inhibitor: 29%

What do the screens show for `S=C(Nc1cc(Cl)ccn1)N1CCN(c2cc(Cl)cc(Cl)c2)CC1`?
Sfp PPTase inh: 37µM*; HM489 growth: 11µM*; Sfp gel opt: -59%; Sfp SAR2: 18µM*; HSD17B4 inh: 12%; ALDH1A1 counter: 27µM*

What do the screens show for `Cc1csc(CNc2ncnc3ccc(-c4ccco4)cc23)c1`?
NTMT1 inhibitor: 7%
